Source: PubChem
Marburg entry inh = blocks Marburg virus binding to or entry into cells; Marburg virus pseudotyped entry inhibition, cell reporter; Potency, µM (doses to about 37.8 µM), inactives show at the top dose activity change, negative = inhibition, most hits filed as inhibitors; 300,000 tested, 1.8% active; calls by dose curve; tested in HEK293 cells; further: potency means the concentration at half of the fitted maximal effect; on the % scale 0 is the no-effect control and ±100 the full control effect
Pf growth 96h = P. falciparum growth inhibition at 96 hours | P. falciparum luciferase reporter growth, 96 h | Potency, µM (series often up to 28.7 µM), inactives show at the highest dose activity change, negative = inhibition, actives largely listed as inhibitors | 320,000 tested, 6.9% active; further: potency means the concentration at half of the fitted maximal effect; on the % scale 0 is the no-effect control and ±100 the full control effect
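Readout is luminescence from an integrated firefly luciferase in P. falciparum. Red cells, 2% hematocrit and 0.05% parasitemia final, were cultured with compound through two parasite generations (96 hours) at 37 C, 5% CO2.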
Cycloheximide cs = affects cycloheximide protein synthesis inhibition readout, counter-screen; cell reporter, cycloheximide protein synthesis inhibition counterscreen; 300,000 tested, 12% active; max response, %; AID 2314; in the data active means max response mostly above about 13%, no sharp cut-off; inactive means mostly below about 14%; further: read at 38.3 µM for the half of the compounds with a filed dose; 0% is about no effect
Pf growth 48h = inhibits P. falciparum growth in the first generation, 48 h | P. falciparum luciferase growth in erythrocytes, 48 h | Potency, µM (doses to about 28.7 µM), without a hit: top-dose activity change, negative = inhibition, hits mostly inhibitors | 310,000 tested, 5.9% active | AID 504832; further: potency means the concentration at half of the fitted maximal effect; on the % scale 0 is the no-effect control and ±100 the full control effect
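A one-generation exposure of luciferase-tagged malaria parasites in RPMI 1640/Albumax erythrocyte culture, 37 C and 5% CO2. Inhibition is inferred from decreased luminescence after adding detection reagent.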
Shiga toxin inh = Shiga toxin inhibition; inhibition, % at 38.7 µM; AID 2315; 290,000 tested, 9.2% active; Vero cells, Shiga toxin protein synthesis inhibition reporter; in the data active means inhibition mostly above about 28%, no sharp cut-off; inactive means mostly below about 43%; further: 0% is about no effect
Lassa entry inh = Lassa virus entry inhibition. Lassa virus pseudotype entry inhibition, cell reporter. Potency, µM (doses to about 37.9 µM), inactives show top-dose activity change, negative = inhibition, usual class: inhibitors. 300,000 tested, 1.2% active. AID 540256; calls by dose curve; tested in HEK293 cells; further: potency means the concentration at half of the fitted maximal effect; on the % scale 0 is the no-effect control and ±100 the full control effect; nearly all actives have a fitted effect of over 50% in size
* marks the source's active call; other numbers are inactive results; i = inactive; u = inconclusive; x = no result shown; + = active, no number; [ ] = remark or other dose. Rows were chosen to be rich in hits. Some 19% of all compounds tested hit in one or more screens of this group. Unless noted, the call rests on the fitted dose curve; in most records, active means well fitted inhibition curve with a large enough effect; inconclusive means small, poorly fitted or top-dose-only effect, or another doubt; inactive means no such curve, though single readings can be large or run the other way.

SMILES	Marburg entry inh	Pf growth 96h	Cycloheximide cs	Pf growth 48h	Shiga toxin inh	Lassa entry inh
O=C(NCc1cccnc1)c1ccc(NC(=O)c2ccc([N+](=O)[O-])cc2)cc1	x	-20.3%	3.7	u	-21.1	x
CS(=O)(=O)c1ccc(C(=O)NCc2ccc(F)cc2)cc1	18.2%[46.1 µM]	14.9%	-1.6	-14.2%	-12.6	-19.1%
O=C(CCC(=O)N1CCCCC1)Nc1ccc(Cl)c(Cl)c1	20.6%	11.7µM*	-1.0	12.9%	9.9	4.5%
CCC(=O)NCc1cc(-c2nn(C)c(=O)c3ccccc23)ccc1C	0.5%	x	-2.9	-13.2%	-9.2	17.4%
NC(=O)CSc1nnnn1-c1ccc(OC(F)(F)F)cc1	-0.5%	0.185µM*	-0.9	6.4%	14.2	26.1%
O=C(Nc1ccccn1)c1cc(-c2cccnc2)nc2ccc(Br)cc12	u	2.8%	-4.9	3.7µM*	-10.9	u
CSc1ccc(CN2CCC(Oc3ccc(C(=O)N4CCCC4)cc3)CC2)cc1	u	-7.7%	-6.9	u	-26.7	-5.1%[46.1 µM]
CCOc1ccc(-c2nnn(CCC#N)n2)cc1OC	5.8%[46.1 µM]	28.2%	7.0	12.6%	21.5	-26.7%
COCCN1C(=O)Cc2c1nc(N)c1c(N)nc(N3CCN(c4ccc(F)cc4)CC3)c(C#N)c21	x	u	-3.3	7.38µM*	-0.9	x
O=C(NCCOC12CC3CC(CC(C3)C1)C2)c1cccc(Br)c1	-28.0%	4.15µM*	15.5	9.28µM*	10.4	u
CC1(c2ccc3c(c2)OCO3)NC(=O)N(CC(=O)NCCC2=CCCCC2)C1=O (configuration not stated)	17.0%	56.4%	-2.6	19.3%	-18.3	u
CCN(CC)S(=O)(=O)c1ccc(/C=C/C(=O)OCC(=O)NCc2ccco2)cc1	4.2%	x	x	x	x	-5.7%
CC(C)CN(C(=O)CN(C)C(=O)Cc1ccc(Cl)cc1)c1c(N)n(CC(C)C)c(=O)[nH]c1=O	-8.7%	1.7%	x	-0.7%	x	-2.1%
CCOc1ccc(NC(=O)CN2CCN(C3c4ccccc4-c4ccccc43)CC2)cc1	-20.1%	64.6%	2.1	13.1µM*	16.9	u
CCC(Sc1nc2n[nH]c(C)c2c(=N)n1-c1ccc(C)c(Cl)c1)C(=O)N1CCOCC1 (configuration not stated)	u	22.9%	0.4	13.1µM*	14.8	u
O=C(Nc1nc2ccccc2n1CCN1CCOCC1)c1ccccc1	-8.4%	0.0%	10.1*	-27.8%	18.3	-14.6%
Cc1nc(NC(=O)c2ccccc2)sc1-c1csc(NCc2ccco2)n1	u	u	15.9	5.86µM*	38.1	-8.8%
Cc1ccc(C(=O)NCc2ccccc2F)cc1S(=O)(=O)N1CCCC1	u	-2.0%	-3.6	u	-2.8	u
O=[N+]([O-])c1ccc(F)cc1OCc1nc(-c2cccs2)no1	-7.4%[46.1 µM]	2.9%	41.3*	i	95.1*	u
CCC(O)c1nc2ccccc2n1Cc1cccc(Cl)c1 (configuration not stated)	6.2%[46.1 µM]	x	x	x	x	-2.2%[46.1 µM]
COc1ccc2nc3ccccc3nc2c1N	u	39.4%	48.9*	149.5%	158.9*	-5.2%
O=C(C1=C[C@H](c2ccccc2)C[C@H](OCc2ccc(CO)cc2)O1)N1CCN(Cc2ccc3c(c2)OCO3)CC1	x	13.1µM*	-1.2	u	-4.3	x
CON(C)C(=O)Nc1ccc(Cl)cc1	u	x	11.5*	24.8%	25.6	8.8%
COC(=O)c1ccc(COc2ccccc2/C=C(\C#N)C(=O)NC(C)C)cc1	-3.4%	62.4%	3.2	36.4%	8.7	-8.5%
CCOC(=O)C1CCCN(S(=O)(=O)c2cc3[nH]c(=O)c(=O)[nH]c3cc2C)C1 (configuration not stated)	x	u	-1.9	u	6.5	x
SMILES	Marburg entry inh	Pf growth 96h	Cycloheximide cs	Pf growth 48h	Shiga toxin inh	Lassa entry inh
O=C(c1ccc(F)cc1)n1ccc(-c2cnc(-c3ccccc3)s2)n1	13.1%[46.1 µM]	340.2%	41.5*	x	73.4*	13.3%
COc1ccc(Cl)cc1NC(=O)CN(C)CC(=O)Nc1ccccc1-c1ccccc1	u	11.7µM*	-4.2	u	11.8	u
O=C(COc1cccnc1[N+](=O)[O-])Nc1ccc2c(c1)CCC2	x	7.4%	20.0*	u	11.0	x
CCOc1cc(S(=O)(=O)n2cc(-c3ccc(F)cc3)c(N)n2)cc(OCC)c1OCC	u	x	-1.6	8.28µM*	-13.2	u
CC(C)n1c(N2CCCC2)nc2c1c(=O)[nH]c(=O)n2C	x	7.6%	-5.5	8.4%	-4.6	x
Cc1ccc(C(=O)NNC(=O)c2cccc(Br)c2)cc1	8.1%[46.1 µM]	u	9.0	22.4%	10.7	-28.7%[46.1 µM]
O=C(N/N=C/c1c(O)n(-c2ccccc2Cl)c(=O)c2ccccc12)c1cccnc1	8.2%[46.1 µM]	u	-3.0	u	-16.8	1.0%[46.1 µM]
Cc1cc(C)c(NC(=O)CCC(=O)N2Cc3ccccc3Oc3ncccc32)c(C)c1	x	x	x	x	x	10.8%[46.1 µM]
Nc1nccc(-c2cc(-c3ccc(Cl)cc3Cl)no2)n1	14.1µM*	22.7%	41.9*	398.1%	54.3*	u
O=C(c1cccc(Cl)c1)N1CCC(N2CCC(C(=O)N3CCCC3)CC2)CC1	x	14.7µM*	21.1*	u	-0.7	x
COc1ccc(Cl)cc1C(=O)NCC(c1ccco1)N1CCCC1 (configuration not stated)	u	4.15µM*	-1.6	u	1.6	7.9%
C=CCNC(=O)c1cccc(Br)c1	u	17.7%	0.7	16.6%	0.8	3.1%
NC(=O)c1nnn(-c2ccccc2)c1N	10.4%[46.1 µM]	5.8%	-1.7	35.5%	13.8	-26.7%[46.1 µM]
CCOC(=O)C1CN(S(=O)(=O)c2ccc(C)cc2)CCN1S(=O)(=O)c1ccc(C)cc1 (configuration not stated)	-14.6%	14.7µM*	-1.6	u	37.3	u
N#C/C(=C\c1ccc(N2CCCCC2)o1)C(=O)Nc1cccc(Br)c1	u	107.5%	58.2*	122.2%	105.7*	u
CC(C)C(C(=O)Nc1ccncc1)c1ccc(Cl)cc1 (configuration not stated)	x	1.47µM*	1.1	3.29µM*	-14.1	x
COc1ccc(/C=N/NC(=O)Cn2ccnc2C)cc1OC	8.2%[46.1 µM]	-28.2%	-4.2	-0.4%	-4.2	0.6%
Cc1cc(C)nc(Nc2ccccc2Br)n1	22.9%	u	-2.4	22.2%	-10.1	12.8%
CCC(=O)c1c[nH]c(C(=O)NCc2ccco2)c1	-2.3%[46.1 µM]	11.8%	1.2	20.4%	-9.9	-1.7%
COc1ccc2nc(SCC(=O)N3CC(=O)Nc4ccccc43)c(C#N)cc2c1	u	u	-2.2	x	-7.2	u
